The full ranking holds about 5,000 sequences; the median of “log2 normalized fluorescence” is about 0.089, and the highest 2% start at about 0.81. For the sample, the highest values were picked, then their nearest neighbours and some sequences at random.

MYC (p64);MAX (p21), in MYC:MAX, sequence (P01106 16-454, chain 1 of 2): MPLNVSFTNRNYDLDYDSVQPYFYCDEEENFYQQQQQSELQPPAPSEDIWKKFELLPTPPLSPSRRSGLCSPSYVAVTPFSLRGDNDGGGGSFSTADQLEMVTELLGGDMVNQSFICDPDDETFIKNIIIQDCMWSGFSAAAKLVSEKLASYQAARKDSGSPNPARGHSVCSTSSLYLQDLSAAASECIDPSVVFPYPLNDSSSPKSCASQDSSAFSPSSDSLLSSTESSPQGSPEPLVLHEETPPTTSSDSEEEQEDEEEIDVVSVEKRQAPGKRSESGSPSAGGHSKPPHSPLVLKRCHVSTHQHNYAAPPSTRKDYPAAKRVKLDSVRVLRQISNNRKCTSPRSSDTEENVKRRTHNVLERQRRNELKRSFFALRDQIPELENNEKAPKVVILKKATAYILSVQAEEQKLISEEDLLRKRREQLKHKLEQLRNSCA
MYC (p64);MAX (p21), in MYC:MAX, sequence (P61244 other isoform, or with tags, fused parts or gaps |, chain 2 of 2): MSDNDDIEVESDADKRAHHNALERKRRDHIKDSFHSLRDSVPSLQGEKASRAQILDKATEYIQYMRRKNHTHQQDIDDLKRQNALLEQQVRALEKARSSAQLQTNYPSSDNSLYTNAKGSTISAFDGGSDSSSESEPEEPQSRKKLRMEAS

This experiment addresses MYC (p64);MAX (p21), in MYC:MAX (human;human, UniProt P01106-1;P61244-2 1-439;1-151, |). Description: protein-binding microarray (anti-MAX antibody); PBM: 15 mM Tris-HCl pH 7.5, 100 mM KCl, 0.075% NP40, 7.5 mM beta-mercaptoethanol, 375 ng/ul BSA, 8 ng/ul poly(dA-dT):(dA-dT), 550 ng complex, 60 min, room tempe; high values mean tight binding. The conditions noted are these: protein: recombinant;recombinant; tags: 6xHis;6xHis; copies: 1;1; label: 3' end of printed strand (linker) attached to glass slide; dsDNA, one strand shown. Put shortly:
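Binding, given as log2 normalized fluorescence, was measured on a custom Agilent glass array. The array bore ~5000 unique 12-nt sequences spotted in triplicate and converted to double strands by primer extension. It was incubated with 550 ng of human His-tagged MYC:MAX or MAX:MAX dimers from E. coli for 60 min at room temperature in Tris-KCl buffer, pH 7.5, with NP40, BSA and poly(dA-dT) competitor, and bound protein was detected with anti-MAX and secondary antibodies and scanned at 543 nm.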
As for “CCGGCTGATGGCGGGTATTAATAGCTAAGATTACTATATCGACG”, the binding signal was 0.232 log2 normalized fluorescence.
For “CCGGCTAAGACGTGGTATTAATAGCTAAGATTACTATATCGACG”, the binding signal was 0.411 log2 normalized fluorescence.
On to “CCGGCTGACACGTGAACTTAATAGCTAAGATTACTATATCGACG”, for which the binding signal is 0.796 log2 normalized fluorescence.
With “CCGGCTGAAAGAGAGTATTAATAGCTAAGATTACTATATCGACG” the figure was -0.0282 log2 normalized fluorescence; with “CCGGCTGACACGTGTTTTTAATAGCTAAGATTACTATATCGACG”, 0.847 log2 normalized fluorescence; with “CCGGCTGACTGGAGGTATTAATAGCTAAGATTACTATATCGACG”, 0.07 log2 normalized fluorescence.
With “CCGGCATACACTTGGTATTAATAGCTAAGATTACTATATCGACG” the figure was 0.425 log2 normalized fluorescence.
As to “CCGGCTGACGACAAGTATTAATAGCTAAGATTACTATATCGACG”, the binding signal was 0.0769 log2 normalized fluorescence.
As for “CCGGCTAATACGTGGTGTTAATAGCTAAGATTACTATATCGACG”, the binding signal was 0.417 log2 normalized fluorescence.
Turning to “CCGGCTGCCACGACGTATTAATAGCTAAGATTACTATATCGACG”, the binding signal was 0.371 log2 normalized fluorescence.
With “CCGGCAAACACGATGTTTTAATAGCTAAGATTACTATATCGACG”, the binding signal was 0.827 log2 normalized fluorescence.
With “CCGGCTGACGTCACGTATTAATAGCTAAGATTACTATATCGACG”, the binding signal was 0.246 log2 normalized fluorescence.
To “CCGGCAGACACGTGGTGTTAATAGCTAAGATTACTATATCGACG” belongs 0.826 log2 normalized fluorescence.
To “CCGGCGGACACGTGGAGTTAATAGCTAAGATTACTATATCGACG” belongs 0.745 log2 normalized fluorescence; to “CCGGCTGAGTTGTGGTATTAATAGCTAAGATTACTATATCGACG”, 0.0821 log2 normalized fluorescence; to “CCGGCTGAACCGATGTATTAATAGCTAAGATTACTATATCGACG”, 0.0618 log2 normalized fluorescence.
As for “CCGGCTGACAGTTGGTATTAATAGCTAAGATTACTATATCGACG”, the binding signal is 0.112 log2 normalized fluorescence.
To “CCGGCTGAGTGTTAGTATTAATAGCTAAGATTACTATATCGACG” belongs 0.177 log2 normalized fluorescence; to “CCGGCTGACACGTGCTATTAATAGCTAAGATTACTATATCGACG”, 0.869 log2 normalized fluorescence; to “CCGGCTGACCACCCGTATTAATAGCTAAGATTACTATATCGACG”, 0.348 log2 normalized fluorescence.
In the case of “CCGGCCGACACGTCGTATTAATAGCTAAGATTACTATATCGACG”, the binding signal is 0.338 log2 normalized fluorescence.
As for “CCGGCGGACCCGTGGTATTAATAGCTAAGATTACTATATCGACG”, the binding signal is 0.439 log2 normalized fluorescence.
On to “CCGGCTGAAAGAGTGTATTAATAGCTAAGATTACTATATCGACG”, for which the binding signal is 0.0309 log2 normalized fluorescence.
On to “CCGGCATACACGTGGTATTAATAGCTAAGATTACTATATCGACG”, for which the binding signal was 0.842 log2 normalized fluorescence.
With “CCGGCTGAAACGTGGTCTTAATAGCTAAGATTACTATATCGACG” the figure was 0.74 log2 normalized fluorescence; with “CCGGCTGACATGTGGTTTTAATAGCTAAGATTACTATATCGACG”, 0.359 log2 normalized fluorescence; with “CCGGCTGACACTTAGTATTAATAGCTAAGATTACTATATCGACG”, 0.231 log2 normalized fluorescence.
For “CCGGCAAGTTTAAGCCGTTAATAGCTAAGATTACTATATCGACG”, the binding signal was 0.00903 log2 normalized fluorescence.
On to “CCGGCTGATGTAATGTATTAATAGCTAAGATTACTATATCGACG”, for which the binding signal was 0.000857 log2 normalized fluorescence.
As to “CCGGCAATCACGTGGTATTAATAGCTAAGATTACTATATCGACG”, the binding signal was 0.75 log2 normalized fluorescence.
To “CCGGCTGAGGACCGGTATTAATAGCTAAGATTACTATATCGACG” belongs -0.014 log2 normalized fluorescence; to “CCGGCTGCCATGTGGTTTTAATAGCTAAGATTACTATATCGACG”, 0.633 log2 normalized fluorescence.
Take “CCGGCTGATGTATCGTATTAATAGCTAAGATTACTATATCGACG”: the binding signal was 0.124 log2 normalized fluorescence.
Consider “CCGGCTGAAAGAATGTATTAATAGCTAAGATTACTATATCGACG”, for which the binding signal is 0.0901 log2 normalized fluorescence.
As for “CCGGCAATCTAGTCTACTTAATAGCTAAGATTACTATATCGACG”, the binding signal was 0.0163 log2 normalized fluorescence.
On to “CCGGCTGAGGGGAGGTATTAATAGCTAAGATTACTATATCGACG”, for which the binding signal is 0.438 log2 normalized fluorescence.
“CCGGCAGAAACGCGGTATTAATAGCTAAGATTACTATATCGACG”: the binding signal was 0.575 log2 normalized fluorescence.
With “CCGGCTGACACGTAGAGTTAATAGCTAAGATTACTATATCGACG”, the binding signal was 0.293 log2 normalized fluorescence.
For “CCGGCAGCCACGTGGTATTAATAGCTAAGATTACTATATCGACG”, the binding signal is 0.908 log2 normalized fluorescence.
For the sequence “CCGGCTGACACGTGCGATTAATAGCTAAGATTACTATATCGACG”, the binding signal is 0.786 log2 normalized fluorescence.
For “CCGGCTGACCTCCCGTATTAATAGCTAAGATTACTATATCGACG”, the binding signal was 0.167 log2 normalized fluorescence.
As to “CCGGCCGACACATGGTTTTAATAGCTAAGATTACTATATCGACG”, the binding signal was 0.635 log2 normalized fluorescence.
To “CCGGCTGACACGTGATCTTAATAGCTAAGATTACTATATCGACG” belongs 0.744 log2 normalized fluorescence.
Consider “CCGGCTGAAGGATGGTATTAATAGCTAAGATTACTATATCGACG”, for which the binding signal was 0.0538 log2 normalized fluorescence.
For “CCGGCTAACACGTGATATTAATAGCTAAGATTACTATATCGACG”, the binding signal was 0.646 log2 normalized fluorescence.
On to “CCGGCCGACATGTAGTATTAATAGCTAAGATTACTATATCGACG”, for which the binding signal is 0.368 log2 normalized fluorescence.
For the sequence “CCGGCTAGCACGTGTTTTTAATAGCTAAGATTACTATATCGACG”, the binding signal is 0.813 log2 normalized fluorescence.
Regarding “CCGGCTGACACGTAGTGTTAATAGCTAAGATTACTATATCGACG”, the binding signal was 0.396 log2 normalized fluorescence.
With “CCGGCTGAACCTACGTATTAATAGCTAAGATTACTATATCGACG”, the binding signal was 0.131 log2 normalized fluorescence.
With “CCGGCTGAACGAAAGTATTAATAGCTAAGATTACTATATCGACG” the figure was 0.0903 log2 normalized fluorescence; with “CCGGCTGAAGGACTGTATTAATAGCTAAGATTACTATATCGACG”, 0.0114 log2 normalized fluorescence; with “CCGGCTGACACGTGGAGTTAATAGCTAAGATTACTATATCGACG”, 0.923 log2 normalized fluorescence.
As to “CCGGCTGAGTAGTGGTATTAATAGCTAAGATTACTATATCGACG”, the binding signal was 0.0775 log2 normalized fluorescence.
To “CCGGCAGACACGTGGTATTAATAGCTAAGATTACTATATCGACG” belongs 0.798 log2 normalized fluorescence.
Turning to “CCGGCATGCACGTGGTATTAATAGCTAAGATTACTATATCGACG”, the binding signal is 0.877 log2 normalized fluorescence.
